PubChem BioAssay (Tox21)
Records with an inconclusive call do not appear. Calls of active or inactive are those of the source. Unless noted, calls come from the whole dose curve; as a rule, active = well fitted curve in the direction sought with a large enough effect in the repeat runs; inconclusive = weak or mixed curves; inactive = no such curve, though single readings can be large; an effect the other way counts as inactive or inconclusive.

Experiments:
[1] = biological target: Estrogen receptor beta (Homo sapiens) (UniProt Q92731); experiment: qHTS assay to identify small molecule agonists of the estrogen receptor beta (ER-beta) signaling pathway (AID 1259377; active = well fitted activation curve with a large enough effect in the signal ratio in the repeat runs, not every such curve was filed as active; the % refers to the signal ratio)
Sequence of Estrogen receptor beta (Homo sapiens) (Q92731 whole entry, looked up): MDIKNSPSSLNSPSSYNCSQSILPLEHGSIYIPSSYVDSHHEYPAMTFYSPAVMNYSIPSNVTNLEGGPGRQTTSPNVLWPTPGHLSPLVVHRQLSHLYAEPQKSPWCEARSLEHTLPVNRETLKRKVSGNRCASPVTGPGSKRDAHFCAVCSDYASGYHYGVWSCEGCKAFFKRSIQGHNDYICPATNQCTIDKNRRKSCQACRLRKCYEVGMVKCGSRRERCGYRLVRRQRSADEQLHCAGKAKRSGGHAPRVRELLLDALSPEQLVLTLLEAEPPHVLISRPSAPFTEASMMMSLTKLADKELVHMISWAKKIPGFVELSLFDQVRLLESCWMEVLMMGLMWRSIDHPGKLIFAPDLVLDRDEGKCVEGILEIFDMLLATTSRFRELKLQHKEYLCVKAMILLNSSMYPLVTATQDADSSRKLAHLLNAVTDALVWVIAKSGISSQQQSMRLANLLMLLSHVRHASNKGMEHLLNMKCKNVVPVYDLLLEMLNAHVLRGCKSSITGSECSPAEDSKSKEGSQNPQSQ
How it was run: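 Read-out: beta-lactamase FRET fluorescence. Cell line: ER-beta-UAS-bla HEK293T in 2% charcoal-stripped FBS. Exposure: 16 hr at 37C. Substrate step: 2 h at room temperature.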

[2] = biological target: Estrogen receptor beta (Homo sapiens) (UniProt Q92731); experiment: qHTS assay to identify small molecule antagonists of the estrogen receptor beta (ER-beta) signaling pathway (AID 1259378; active = well fitted inhibition curve with a large enough effect in the signal ratio in the repeat runs, not every such curve was filed as active; the % refers to the signal ratio; note: potency is the fitted concentration of half-maximal effect)
How it was run: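 ER-beta-UAS-bla HEK293T cells in 2% charcoal-stripped FBS medium treated with compound plus 1nM final 17-beta-estradiol for 16 hr at 37C. Beta-lactamase reporter read by FRET substrate fluorescence after 2 hours at room temperature.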

[3] = qHTS assay to identify small molecule agonists of the androgen receptor (AR) signaling pathway in the presence of an antagonist - cell viability counter screen (AID 1259379); note: nearly all actives have a fitted effect of over 25% in size; note: potency is the fitted concentration of half-maximal effect
How it was run: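 Seed MDA-kb2 at 3,000 cells/well; incubate 5 hr, 37C, 0% CO2. Add nilutamide to 3.0uM final, then pin compounds at 15 concentrations. Incubate 16 hr. Add CellTiter-Fluor at 15 hr, read fluorescence after 1 hr.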

[4] = qHTS assay to identify small molecule agonists of the estrogen receptor beta (ER-beta) signaling pathway - cell viability counter screen (AID 1259380); note: nearly all actives have a fitted effect of over 30% in size; note: potency is the fitted concentration of half-maximal effect
How it was run: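 CellTiter-Glo read, 30 min RT, same wells as bla assay; cells ER-beta-UAS-bla HEK293T; 16 hr compound, 37C; medium 2% charcoal-stripped FBS.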

[5] = qHTS assay to identify small molecule antagonists of the estrogen receptor beta (ER-beta) signaling pathway - cell viability counter screen (AID 1259382); note: nearly all actives have a fitted effect of over 55% in size; note: potency is the fitted concentration of half-maximal effect
How it was run: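 In this multiplexed counter screen, cells were seeded at 2,000 per well in medium with 2% charcoal-stripped FBS and incubated 6 hr before compound and 1nM final E2 were added. Sixteen hours later, ATP-based luminescence reported viability.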

[6] = biological target: Estrogen receptor (Homo sapiens) (UniProt P03372); experiment: qHTS assay to identify small molecule agonists of the estrogen receptor alpha (ER-alpha) signaling pathway in the presence of an antagonist (AID 1259383; calls by dose curve; note: top concentration of the series differs between compounds; nearly all actives have a fitted effect of over 15% in size)
Sequence of Estrogen receptor (Homo sapiens) (P03372 whole entry, looked up): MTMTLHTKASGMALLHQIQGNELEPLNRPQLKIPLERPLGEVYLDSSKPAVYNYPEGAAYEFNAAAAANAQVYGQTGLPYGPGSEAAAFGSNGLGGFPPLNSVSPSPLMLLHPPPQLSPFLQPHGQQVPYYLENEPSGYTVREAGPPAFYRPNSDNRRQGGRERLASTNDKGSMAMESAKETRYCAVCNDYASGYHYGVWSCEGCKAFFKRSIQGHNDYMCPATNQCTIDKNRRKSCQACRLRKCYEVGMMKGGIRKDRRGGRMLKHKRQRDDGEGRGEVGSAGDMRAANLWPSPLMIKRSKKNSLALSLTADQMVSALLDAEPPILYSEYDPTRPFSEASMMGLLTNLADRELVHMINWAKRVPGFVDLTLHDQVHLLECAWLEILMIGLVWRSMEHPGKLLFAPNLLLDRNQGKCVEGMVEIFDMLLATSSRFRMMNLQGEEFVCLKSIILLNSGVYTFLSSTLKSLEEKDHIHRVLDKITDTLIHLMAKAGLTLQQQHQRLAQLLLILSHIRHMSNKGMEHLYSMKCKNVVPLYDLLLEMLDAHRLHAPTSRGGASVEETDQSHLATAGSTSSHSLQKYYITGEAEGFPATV
How it was run: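 Stably transfected VM7Luc4E2 reporter cells, kept 5 days in charcoal-stripped serum, received ICI-182,780 at 10.0nM final before compound addition. Following 22hr incubation at 37C and 5% CO2, luciferase signal was read by luminescence.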

[7] = qHTS assay to identify small molecule agonists or antagonists of the thyroid stimulating hormone receptor (TSHR) signaling pathway - wild type cell line counter screen (AID 1259384; calls by dose curve)
How it was run: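 Wild-type Hek293 cells, 800/well, 18 h at 37C, then compound with Ro20-1724 for 30 min RT. cAMP by HTRF (cAMP-d2/anti-cAMP cryptate), 1 h RT, fluorescence read. 15 concentrations, triplicates.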

[8] = biological target: Thyrotropin receptor (Homo sapiens) (UniProt P16473); experiment: qHTS assay to identify small molecule antagonists of the thyroid stimulating hormone receptor (TSHR) signaling pathway (AID 1259385; calls by dose curve; note: nearly all actives have a fitted effect of over 20% in size)
Sequence of Thyrotropin receptor (Homo sapiens) (P16473 whole entry, looked up): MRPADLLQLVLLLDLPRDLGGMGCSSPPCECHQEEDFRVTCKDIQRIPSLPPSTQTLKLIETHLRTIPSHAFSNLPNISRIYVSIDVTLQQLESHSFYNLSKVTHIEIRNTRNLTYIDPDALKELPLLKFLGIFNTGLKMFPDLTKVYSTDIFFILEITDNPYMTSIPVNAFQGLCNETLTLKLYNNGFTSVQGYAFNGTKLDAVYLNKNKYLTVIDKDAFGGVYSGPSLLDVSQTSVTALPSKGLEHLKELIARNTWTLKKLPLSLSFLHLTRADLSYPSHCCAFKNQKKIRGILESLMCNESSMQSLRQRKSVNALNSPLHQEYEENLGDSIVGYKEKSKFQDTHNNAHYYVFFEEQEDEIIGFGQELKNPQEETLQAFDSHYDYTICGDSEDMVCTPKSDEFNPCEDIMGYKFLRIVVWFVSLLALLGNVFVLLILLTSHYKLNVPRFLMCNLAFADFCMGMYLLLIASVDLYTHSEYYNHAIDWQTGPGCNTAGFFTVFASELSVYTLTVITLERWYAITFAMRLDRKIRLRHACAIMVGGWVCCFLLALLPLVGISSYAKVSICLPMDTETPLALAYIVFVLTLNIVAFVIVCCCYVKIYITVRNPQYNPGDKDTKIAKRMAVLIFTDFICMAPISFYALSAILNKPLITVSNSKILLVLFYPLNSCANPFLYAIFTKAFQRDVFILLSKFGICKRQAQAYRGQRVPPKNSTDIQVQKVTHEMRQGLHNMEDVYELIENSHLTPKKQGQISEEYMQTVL
How it was run: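 TSHR-HEK293 cells (800/well) plated 18 h, then compounds with Ro20-1724 and TSH at 1.5 ng/mL final, 30 min at room temperature. cAMP quantified by HTRF (cAMP-d2/anti-cAMP-cryptate, 1 h); 15 concentrations in triplicate.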

[9] = qHTS assay to identify small molecule agonists of the estrogen receptor alpha (ER-alpha) signaling pathway in the presence of an antagonist - cell viability counter screen (AID 1259386);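 note: cells exposed to compounds for 22 h at 37 °C before the viability read; nearly all actives have a fitted effect of over 30% in size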; note: potency is the fitted concentration of half-maximal effect
How it was run: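 Viability counter screen using VM7Luc4E2 (full-length ER-alpha, four ERE-luciferase). The cells were treated with compounds alongside ICI-182,780 10.0nM for 22hr, and live-cell protease fluorescence was quantified with CellTiter-Fluor.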

[10] = biological target: Progesterone receptor (Homo sapiens) (UniProt P06401); experiment: qHTS assay to identify small molecule agonists of the progesterone receptor (PR) signaling pathway (AID 1346784; calls by dose curve; note: nearly all actives have a fitted effect of over 30% in size)
Sequence of Progesterone receptor (Homo sapiens) (P06401 whole entry, looked up): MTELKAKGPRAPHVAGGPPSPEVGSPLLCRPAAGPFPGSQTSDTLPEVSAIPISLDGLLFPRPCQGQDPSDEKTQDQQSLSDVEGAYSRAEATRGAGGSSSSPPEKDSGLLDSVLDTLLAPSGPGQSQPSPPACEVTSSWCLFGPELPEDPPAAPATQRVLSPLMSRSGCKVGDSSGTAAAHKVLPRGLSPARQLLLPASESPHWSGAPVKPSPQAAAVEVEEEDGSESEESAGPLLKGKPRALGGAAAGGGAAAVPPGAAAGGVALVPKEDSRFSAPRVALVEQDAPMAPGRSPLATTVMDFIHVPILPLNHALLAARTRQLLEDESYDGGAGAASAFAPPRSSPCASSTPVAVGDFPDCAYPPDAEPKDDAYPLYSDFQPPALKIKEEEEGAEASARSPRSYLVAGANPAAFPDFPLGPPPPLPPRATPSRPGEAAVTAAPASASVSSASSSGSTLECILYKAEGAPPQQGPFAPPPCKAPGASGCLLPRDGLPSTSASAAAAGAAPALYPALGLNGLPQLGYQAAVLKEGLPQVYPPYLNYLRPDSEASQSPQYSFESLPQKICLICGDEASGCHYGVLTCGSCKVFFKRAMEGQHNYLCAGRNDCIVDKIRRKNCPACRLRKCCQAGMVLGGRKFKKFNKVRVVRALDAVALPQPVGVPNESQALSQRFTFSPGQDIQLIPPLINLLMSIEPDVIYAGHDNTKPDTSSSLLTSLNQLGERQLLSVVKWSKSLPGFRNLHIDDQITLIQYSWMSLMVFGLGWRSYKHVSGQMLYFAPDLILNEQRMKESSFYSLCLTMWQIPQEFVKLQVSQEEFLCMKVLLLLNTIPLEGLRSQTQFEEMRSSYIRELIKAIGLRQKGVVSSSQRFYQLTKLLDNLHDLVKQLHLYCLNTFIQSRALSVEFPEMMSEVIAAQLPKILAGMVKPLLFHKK
How it was run: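 Compounds were tested for PR agonism in HEK 293T cells bearing a beta-lactamase gene under UAS control. Treatment lasted 16 hr at 37C; signal came from fluorescence of a FRET substrate.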

[11] = biological target: Progesterone receptor (Homo sapiens) (UniProt P06401); experiment: qHTS assay to identify small molecule antagonists of the progesterone receptor (PR) signaling pathway (AID 1346795; active = well fitted inhibition curve with a large enough effect in the signal ratio in the repeat runs, not every such curve was filed as active; the % refers to the signal ratio; note: potency is the fitted concentration of half-maximal effect)
How it was run: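 In HEK293T cells bearing the PR-UAS-bla reporter, compound effects on promegestone-driven (1 nM) beta-lactamase expression are assessed after 16 hr using a fluorescent FRET substrate incubated 2 hr at room temperature.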

[12] = qHTS assay to identify small molecule antagonists of the progesterone receptor (PR) signaling pathway - cell viability counter screen (AID 1346798); note: nearly all actives have a fitted effect of over 50% in size; note: potency is the fitted concentration of half-maximal effect
How it was run: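 Following a 4 hr attachment, PR-UAS-bla HEK293T cells in charcoal-stripped FBS medium were exposed to compounds with R5020 for 16 hr; CellTiter-Glo was added and luminescence read after 30 min at room temperature.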

[13] = qHTS assay to identify small molecule agonists of the progesterone receptor (PR) signaling pathway - cell viability counter screen (AID 1346799; calls by dose curve; note: nearly all actives have a fitted effect of over 45% in size)
How it was run: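 Here, 3,000 PR-UAS-bla HEK293T cells per well were treated with compounds for 16 hr after a 6 hr preincubation at 37C and 5% CO2; cell viability is the CellTiter-Glo luminescence signal.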

[14] = qHTS assay to identify small molecule antagonists of the TGF-beta/Smad signaling pathway - cell viability counter screen (AID 1346824); note: nearly all actives have a fitted effect of over 50% in size
How it was run: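 SBE-bla HEK 293T cells, incubated overnight, then compound plus 0.25 ng/mL TGF-beta1 (stock added) for 5 hr at 37 C. Viability was read in the same wells by CellTiter-Glo luminescence after 30 min at room temperature.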

[15] = qHTS assay to identify small molecule agonists of the TGF-beta/Smad signaling pathway (AID 1346859; active = well fitted activation curve with a large enough effect in the signal ratio in the repeat runs, not every such curve was filed as active; the % refers to the signal ratio; note: series mostly up to about 77 µM)
How it was run: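 Each well held 4,000 SBE-bla HEK 293T cells incubated overnight before compound addition; 5 hr later the cleavable FRET substrate went on for 2 hr at room temperature, and fluorescence was read at two emissions.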

[16] = biological target: Thyrotropin-releasing hormone receptor (Homo sapiens) (UniProt P34981); experiment: qHTS assay to identify small molecule antagonists of the thyrotropin-releasing hormone receptor (TRHR) signaling pathway (AID 1346877; active = well fitted inhibition curve with a large enough effect in the repeat runs, not every such curve was filed as active; note: series mostly up to about 51 µM)
Sequence of Thyrotropin-releasing hormone receptor (Homo sapiens) (P34981 whole entry, looked up): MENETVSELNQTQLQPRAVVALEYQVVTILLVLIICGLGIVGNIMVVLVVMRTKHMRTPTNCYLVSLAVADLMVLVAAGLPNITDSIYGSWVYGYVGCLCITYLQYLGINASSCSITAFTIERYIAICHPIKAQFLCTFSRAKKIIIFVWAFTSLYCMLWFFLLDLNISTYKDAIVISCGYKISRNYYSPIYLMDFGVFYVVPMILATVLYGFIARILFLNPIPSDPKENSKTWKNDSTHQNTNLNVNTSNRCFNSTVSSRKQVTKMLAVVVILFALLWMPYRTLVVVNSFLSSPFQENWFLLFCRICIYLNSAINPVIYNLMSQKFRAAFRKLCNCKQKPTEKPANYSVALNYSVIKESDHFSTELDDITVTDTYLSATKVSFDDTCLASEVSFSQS
How it was run: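 Following an 18 h incubation at 37 °C and a 2 h calcium dye load, TRHR-HEK293 cells were exposed to compound (5 min, room temperature) and challenged with TRH, 1 nM final.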

[17] = biological target: Thyrotropin-releasing hormone receptor (Homo sapiens) (UniProt P34981); experiment: qHTS assay to identify small molecule agonists of the thyrotropin-releasing hormone receptor (TRHR) signaling pathway (AID 1346891; calls by dose curve; note: series mostly up to about 58 µM)
How it was run: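 Screening of agonists relied on calcium signalling in HEK293 cells expressing human TRHR: dye loading 2 h at 37 °C preceded compound addition and a 3-min fluorescence time course.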

[18] = Human pregnane X receptor (PXR) small molecule agonists, qHTS cell viability counter screen (AID 1346977); note: nearly all actives have a fitted effect of over 50% in size; note: potency is the fitted concentration of half-maximal effect
How it was run: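 Tox21 qHTS format; PXR-Luc HepG2, 2,000/well, charcoal-stripped FBS 5%. Cpd exposure 24hr. Read: CellTiter-Fluor fluorescence, multiplexed with luciferase.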

[19] = biological target: Androgen receptor (Homo sapiens) (UniProt P10275); experiment: qHTS assay to identify small molecule agonists of the androgen receptor (AR) signaling pathway in the presence of an antagonist (AID 1259381; calls by dose curve; note: nearly all actives have a fitted effect of over 15% in size)
Sequence of Androgen receptor (Homo sapiens) (P10275 whole entry, looked up): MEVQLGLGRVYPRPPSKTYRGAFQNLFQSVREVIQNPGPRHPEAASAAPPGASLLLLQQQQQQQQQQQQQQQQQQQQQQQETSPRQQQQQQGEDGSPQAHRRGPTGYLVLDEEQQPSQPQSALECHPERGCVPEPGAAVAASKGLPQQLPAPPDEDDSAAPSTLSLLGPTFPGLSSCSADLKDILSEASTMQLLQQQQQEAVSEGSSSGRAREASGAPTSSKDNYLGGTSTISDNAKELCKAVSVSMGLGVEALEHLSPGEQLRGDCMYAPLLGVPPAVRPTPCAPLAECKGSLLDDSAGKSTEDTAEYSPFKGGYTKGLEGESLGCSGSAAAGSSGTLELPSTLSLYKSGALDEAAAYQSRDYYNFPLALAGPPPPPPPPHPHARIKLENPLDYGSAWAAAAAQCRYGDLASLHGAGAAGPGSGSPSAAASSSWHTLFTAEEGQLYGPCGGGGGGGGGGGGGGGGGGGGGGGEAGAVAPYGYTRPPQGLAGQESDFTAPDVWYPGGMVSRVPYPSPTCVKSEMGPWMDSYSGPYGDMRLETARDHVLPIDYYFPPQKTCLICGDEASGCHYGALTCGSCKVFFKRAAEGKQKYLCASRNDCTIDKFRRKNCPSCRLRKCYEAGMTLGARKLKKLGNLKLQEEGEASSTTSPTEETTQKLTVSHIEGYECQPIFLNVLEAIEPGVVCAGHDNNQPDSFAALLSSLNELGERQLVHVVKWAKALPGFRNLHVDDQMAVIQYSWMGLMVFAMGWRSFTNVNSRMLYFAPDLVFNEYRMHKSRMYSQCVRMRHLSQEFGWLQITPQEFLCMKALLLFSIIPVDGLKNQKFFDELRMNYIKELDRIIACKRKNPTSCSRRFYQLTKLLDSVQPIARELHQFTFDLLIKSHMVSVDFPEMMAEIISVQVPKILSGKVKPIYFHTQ
How it was run: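 Test compounds at 15 concentrations were incubated for 16hr with MDA-kb2 reporter cells in presence of 3.0uM nilutamide (final). Signal: ONE-Glo luciferase luminescence.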

[20] = qHTS assay to identify small molecule agonists of the TGF-beta/Smad signaling pathway - cell viability counter screen (AID 1346829); note: top concentration of the series differs between compounds; nearly all actives have a fitted effect of over 45% in size
How it was run: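 Luminescence from CellTiter-Glo, read after a 30 min room-temperature incubation, gives cell viability of SBE-bla HEK 293T cells treated 5 hr with compounds at 37 C.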

Measured: Potency

O=S(=O)(O)CCCN1CCOCC1
not listed: [19] | [20]
inactive: all other assays above

COc1ccc(-n2nc(CCC(=O)N(C)O)cc2-c2ccc(Cl)cc2)cc1
active: [2] 7.5 µM | [4] 7.5 µM
not listed: [5] | [10] | [11] | [12] | [13] | [18]
inactive: all other assays above

CCOC(=O)COc1ccc(C)cc1
not listed: [12] | [16] | [18] | [19]
inactive: all other assays above

O=C1NC2CCCCN2C12CCN(CCCN1c3ccccc3CCc3ccc(Cl)cc31)CC2 (stereo not drawn)
inactive: [1] | [6] | [7] | [10] | [14] | [16] | [17]
active: [2] 23.7 µM | [3] 26.6 µM | [4] 26.6 µM | [5] 26.6 µM | [9] 29.8 µM | [11] 26.6 µM | [12] 26.6 µM | [18] 26.6 µM
